Data: PubChem BioAssay (NCI)
About 83,000 compounds went through this panel and 20% of them were active in at least one assay; those are over-represented in the sample as a whole.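 Results are percent growth after 48 hours of single-concentration exposure. 100 means growth as in untreated cells, lower positive values show inhibition; negative values down to -100 show cell death.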 Active and inactive are the calls of the source. Rule for the calls: active = growth percent below 10; inactive = the rest.

What was measured:
Test in all cases: NCI-60 one-dose screen, 48 h (100 = growth as untreated, 0 = no growth, -100 = all killed)
Conditions in all cases: 10 µM unless noted
HCT-15 colon = tested on: HCT-15 colon
HT29 colon = tested on: HT29 colon
SNB-19 CNS = tested on: SNB-19 CNS
U251 CNS = tested on: U251 CNS
PC-3 prostate = tested on: PC-3 prostate
SK-MEL-5 melanoma = tested on: SK-MEL-5 melanoma
UACC-62 melanoma = tested on: UACC-62 melanoma
LOX IMVI melanoma = tested on: LOX IMVI melanoma
SK-MEL-28 melanoma = tested on: SK-MEL-28 melanoma
SK-MEL-2 melanoma = tested on: SK-MEL-2 melanoma
SN12C renal = tested on: SN12C renal
UO-31 renal = tested on: UO-31 renal
TK-10 renal = tested on: TK-10 renal
ACHN renal = tested on: ACHN renal
CAKI-1 renal = tested on: CAKI-1 renal
A498 renal = tested on: A498 renal
CCRF-CEM leukemia = tested on: CCRF-CEM leukemia
MOLT-4 leukemia = tested on: MOLT-4 leukemia
EKVX NSCLC = tested on: EKVX NSCLC

Measured: growth

COc1cc(-c2nn(-c3cccc(NC(=O)c4ccccc4)c3)cc2-c2ccncc2)ccc1Cl
active: HT29 colon 2.03% | SK-MEL-5 melanoma -49.4% | SK-MEL-2 melanoma -42.5% | A498 renal -23.2% | CCRF-CEM leukemia 2.06% | MOLT-4 leukemia 0.658%
inactive: HCT-15 colon 19.2% | SNB-19 CNS 50% | U251 CNS 13.5% | PC-3 prostate 10.5% | UACC-62 melanoma 32.5% | LOX IMVI melanoma 17.4% | SK-MEL-28 melanoma 34.4% | SN12C renal 28.8% | UO-31 renal 29.8% | TK-10 renal 31% | ACHN renal 32.3% | CAKI-1 renal 40.6%

FC(F)(F)c1cccc(-c2cn3c(ccc4ccccc43)n2)c1
inactive: HCT-15 colon 90.9% | HT29 colon 102% | SNB-19 CNS 100% | U251 CNS 86.9% | PC-3 prostate 83% | SK-MEL-5 melanoma 92.4% | UACC-62 melanoma 79.9% | LOX IMVI melanoma 90.1% | SK-MEL-28 melanoma 115% | SK-MEL-2 melanoma 102% | EKVX NSCLC 85.4% | SN12C renal 97% | UO-31 renal 68.1% | TK-10 renal 122% | ACHN renal 90.3% | A498 renal 94.9% | CCRF-CEM leukemia 105% | MOLT-4 leukemia 104%

NC1=NC(SCc2ccccc2CCl)c2ncn(Cc3ccccc3CCl)c2N1 (centres undefined)
inactive: HCT-15 colon 76.5% | HT29 colon 14.4% | SNB-19 CNS 74.7% | U251 CNS 36.8% | PC-3 prostate 78.6% | SK-MEL-5 melanoma 48.4% | UACC-62 melanoma 34.2% | SK-MEL-28 melanoma 65.2% | EKVX NSCLC 77.9% | SN12C renal 37.8% | UO-31 renal 61.3% | TK-10 renal 56.2% | ACHN renal 31.8% | CAKI-1 renal 32.4% | MOLT-4 leukemia 14.5%
active: LOX IMVI melanoma -80.2% | SK-MEL-2 melanoma -4.24% | CCRF-CEM leukemia 7.36%

O=c1c2sc3ncccc3c2nnn1-c1ccccc1
inactive: HCT-15 colon 96% | HT29 colon 109% | SNB-19 CNS 93.6% | U251 CNS 97.7% | PC-3 prostate 98.7% | SK-MEL-5 melanoma 102% | UACC-62 melanoma 105% | LOX IMVI melanoma 104% | SK-MEL-28 melanoma 109% | SK-MEL-2 melanoma 101% | SN12C renal 98.7% | UO-31 renal 90.6% | TK-10 renal 126% | ACHN renal 106% | CAKI-1 renal 93.5% | A498 renal 102% | CCRF-CEM leukemia 90.7% | MOLT-4 leukemia 97.7%

Brc1ccc(-c2[nH]ncc2-c2c[nH]c3ccccc23)cc1
inactive: HCT-15 colon 94.9% | HT29 colon 109% | SNB-19 CNS 97% | U251 CNS 93.9% | PC-3 prostate 77.4% | SK-MEL-5 melanoma 100% | UACC-62 melanoma 91.7% | LOX IMVI melanoma 89.7% | SK-MEL-28 melanoma 107% | SK-MEL-2 melanoma 109% | SN12C renal 88.5% | UO-31 renal 57.4% | TK-10 renal 129% | ACHN renal 96.5% | CAKI-1 renal 86.7% | A498 renal 65.1% | CCRF-CEM leukemia 54.7% | MOLT-4 leukemia 70.3%

N#Cc1c(-c2ccccc2)nc(SCC(=O)N2CCN(c3ccccc3)CC2)[nH]c1=O
inactive: HCT-15 colon 107% | HT29 colon 117% | SNB-19 CNS 99.9% | U251 CNS 95.7% | PC-3 prostate 95.6% | SK-MEL-5 melanoma 103% | UACC-62 melanoma 106% | LOX IMVI melanoma 97% | SK-MEL-28 melanoma 116% | SK-MEL-2 melanoma 113% | SN12C renal 110% | UO-31 renal 87.6% | TK-10 renal 145% | ACHN renal 101% | CAKI-1 renal 97.7% | A498 renal 116% | CCRF-CEM leukemia 100%

O=[N+]([O-])c1cccc(-c2nc3sccn3c2-c2ccnc(NCCCNS(=O)(=O)c3ccc(C(F)(F)F)cc3)n2)c1
active: SK-MEL-5 melanoma -45.5% | UACC-62 melanoma -13.2% | MOLT-4 leukemia 7.2%
inactive: HCT-15 colon 17.6% | HT29 colon 36.8% | SNB-19 CNS 69% | U251 CNS 60.9% | PC-3 prostate 12% | LOX IMVI melanoma 17.6% | SK-MEL-28 melanoma 49.8% | SK-MEL-2 melanoma 25.3% | EKVX NSCLC 38.1% | SN12C renal 35.4% | UO-31 renal 12.5% | TK-10 renal 73.6% | ACHN renal 22.6% | CAKI-1 renal 21.1% | A498 renal 25%

O=[N+]([O-])c1ccc(Sc2ncccn2)c([N+](=O)[O-])c1
inactive: HCT-15 colon 38.9% | HT29 colon 62.2% | SNB-19 CNS 99.3% | U251 CNS 78.6% | PC-3 prostate 32.9% | SK-MEL-5 melanoma 76.7% | UACC-62 melanoma 60.7% | LOX IMVI melanoma 68.1% | SK-MEL-28 melanoma 71.9% | SK-MEL-2 melanoma 48.5% | EKVX NSCLC 65.8% | SN12C renal 58.5% | TK-10 renal 53.7% | ACHN renal 27.8% | A498 renal 72.5%
active: UO-31 renal 1.15% | CCRF-CEM leukemia -37.2% | MOLT-4 leukemia -25.8%

Cc1cc(N)n(S(=O)(=O)c2oc(-c3ccccc3)nc2C#N)n1
active: ACHN renal 5.25% | CAKI-1 renal -49.4% | MOLT-4 leukemia 0.904%
inactive: HCT-15 colon 61.8% | HT29 colon 90.4% | SNB-19 CNS 93.1% | U251 CNS 86.7% | PC-3 prostate 100% | SK-MEL-5 melanoma 100% | UACC-62 melanoma 90.8% | LOX IMVI melanoma 68.2% | SK-MEL-28 melanoma 106% | SK-MEL-2 melanoma 89.7% | EKVX NSCLC 84.7% | SN12C renal 83.9% | UO-31 renal 80.6% | TK-10 renal 99.1% | A498 renal 128%

Cc1c(C(=N)C(C#N)C#N)c(=N)oc2c1ccc1ccccc12
inactive: HCT-15 colon 74.2% | HT29 colon 93.3% | SNB-19 CNS 103% | U251 CNS 87.4% | PC-3 prostate 97.8% | SK-MEL-5 melanoma 83.7% | UACC-62 melanoma 78.3% | LOX IMVI melanoma 92.8% | SK-MEL-28 melanoma 124% | SK-MEL-2 melanoma 26.6% | EKVX NSCLC 26.9% | SN12C renal 88.7% | UO-31 renal 85.5% | TK-10 renal 121% | ACHN renal 86.4% | A498 renal 85.2% | CCRF-CEM leukemia 66.1% | MOLT-4 leukemia 64.3%

O=S(=O)(NCCNc1nccc(-c2c(-c3cccc(O)c3)nc3sccn23)n1)c1ccc(F)cc1
inactive: HCT-15 colon 81% | HT29 colon 38.3% | SNB-19 CNS 111% | U251 CNS 79.4% | PC-3 prostate 65.7% | SK-MEL-5 melanoma 39.8% | UACC-62 melanoma 16.7% | LOX IMVI melanoma 38.5% | SK-MEL-28 melanoma 43.5% | SK-MEL-2 melanoma 41.7% | SN12C renal 63.9% | UO-31 renal 83.4% | TK-10 renal 108% | ACHN renal 60.2% | CAKI-1 renal 82.7% | A498 renal 76.4% | CCRF-CEM leukemia 41.7% | MOLT-4 leukemia 44.5%

Cc1ccc(S(=O)(=O)c2nc(-c3ccccc3)oc2S(C)(=O)=O)cc1
inactive: SNB-19 CNS 60.9% | U251 CNS 60.7% | PC-3 prostate 84% | SK-MEL-5 melanoma 88.8% | UACC-62 melanoma 75.7% | SK-MEL-28 melanoma 62.6% | SK-MEL-2 melanoma 67.5% | EKVX NSCLC 74.1% | A498 renal 85.2%
active: HCT-15 colon -14.2% | HT29 colon -6.17% | LOX IMVI melanoma -32.7% | SN12C renal 0.543% | UO-31 renal 2.62% | TK-10 renal -72.8% | ACHN renal -99.7% | MOLT-4 leukemia -16.3%

COc1cc([N+](=O)[O-])c2ncccc2c1O
active: HCT-15 colon 4.36% | SNB-19 CNS 6.29% | SK-MEL-5 melanoma -59.4% | SK-MEL-2 melanoma 4.77%
inactive: HT29 colon 44.6% | U251 CNS 53.3% | PC-3 prostate 78.9% | UACC-62 melanoma 15.8% | LOX IMVI melanoma 66% | SK-MEL-28 melanoma 28.5% | EKVX NSCLC 105% | SN12C renal 33.7% | UO-31 renal 25.6% | TK-10 renal 89.2% | ACHN renal 88.8% | CAKI-1 renal 82.9% | CCRF-CEM leukemia 61.3% | MOLT-4 leukemia 119%

C=CCSc1n[nH]c(-c2cccs2)n1
inactive: HCT-15 colon 103% | HT29 colon 102% | SNB-19 CNS 103% | U251 CNS 99.3% | PC-3 prostate 108% | SK-MEL-5 melanoma 104% | UACC-62 melanoma 101% | LOX IMVI melanoma 99.8% | SK-MEL-28 melanoma 129% | EKVX NSCLC 108% | SN12C renal 97.2% | UO-31 renal 118% | TK-10 renal 121% | ACHN renal 105% | A498 renal 101% | CCRF-CEM leukemia 94.6% | MOLT-4 leukemia 99.5%
active: SK-MEL-2 melanoma 3.39%

CCOC(=O)CN1/C(=N/c2sc3c(c2C(=O)OCC)CCN(C(=O)OCC)C3)SC(=O)/C1=C\C(=O)OC
inactive: HCT-15 colon 58.6% | HT29 colon 61.2% | SNB-19 CNS 91.5% | U251 CNS 85.3% | PC-3 prostate 71.6% | SK-MEL-5 melanoma 99.7% | UACC-62 melanoma 92.8% | LOX IMVI melanoma 81.3% | SK-MEL-28 melanoma 109% | SK-MEL-2 melanoma 97.9% | EKVX NSCLC 93.1% | SN12C renal 85.7% | UO-31 renal 73.6% | TK-10 renal 99% | ACHN renal 95% | A498 renal 93.3% | CCRF-CEM leukemia 27.7% | MOLT-4 leukemia 53.8%

CC12CCC3C4(C)COC(c5ccco5)OC4CCC3(C)C1CC(C1=CCOC1=O)O2 (centres undefined)
inactive: HCT-15 colon 97.7% | HT29 colon 105% | SNB-19 CNS 97.3% | U251 CNS 110% | PC-3 prostate 90.5% | SK-MEL-5 melanoma 101% | UACC-62 melanoma 87.8% | LOX IMVI melanoma 106% | SK-MEL-28 melanoma 106% | SK-MEL-2 melanoma 131% | EKVX NSCLC 91.6% | SN12C renal 96.4% | UO-31 renal 81.5% | TK-10 renal 105% | ACHN renal 102% | CAKI-1 renal 92.4% | A498 renal 103% | MOLT-4 leukemia 97.5%

COc1ccc(N=Cc2c(O)ccc3c2oc2cc(Cl)c(O)c(Cl)c23)cc1
inactive: HCT-15 colon 86.6% | HT29 colon 105% | SNB-19 CNS 104% | U251 CNS 87.8% | PC-3 prostate 103% | SK-MEL-5 melanoma 96.3% | UACC-62 melanoma 84.2% | LOX IMVI melanoma 64.5% | SK-MEL-28 melanoma 141% | EKVX NSCLC 108% | SN12C renal 102% | UO-31 renal 103% | TK-10 renal 120% | ACHN renal 96.2% | A498 renal 107% | CCRF-CEM leukemia 77.9% | MOLT-4 leukemia 89.1%
active: SK-MEL-2 melanoma -1.58%
